Here are results for 35 compounds from PubChem BioAssay.

Structures are written as SMILES. Active and inactive are the calls of the source.

This assay deals with NADPH oxidase 2 (Homo sapiens) (UniProt P04839). Nature of the assay: compounds shifting NOX2 Amplex Red fluorescence – cell-based, HEK293-NOX2, PMA-stimulated, NOX inhibitor project, primary screen (AID 1159). Further: test concentration not given here. Particulars: 45 min, higher = more signal, called active from +8 up or from −8 down.
NADPH oxidase 2 (Homo sapiens), sequence (P04839 whole entry, looked up): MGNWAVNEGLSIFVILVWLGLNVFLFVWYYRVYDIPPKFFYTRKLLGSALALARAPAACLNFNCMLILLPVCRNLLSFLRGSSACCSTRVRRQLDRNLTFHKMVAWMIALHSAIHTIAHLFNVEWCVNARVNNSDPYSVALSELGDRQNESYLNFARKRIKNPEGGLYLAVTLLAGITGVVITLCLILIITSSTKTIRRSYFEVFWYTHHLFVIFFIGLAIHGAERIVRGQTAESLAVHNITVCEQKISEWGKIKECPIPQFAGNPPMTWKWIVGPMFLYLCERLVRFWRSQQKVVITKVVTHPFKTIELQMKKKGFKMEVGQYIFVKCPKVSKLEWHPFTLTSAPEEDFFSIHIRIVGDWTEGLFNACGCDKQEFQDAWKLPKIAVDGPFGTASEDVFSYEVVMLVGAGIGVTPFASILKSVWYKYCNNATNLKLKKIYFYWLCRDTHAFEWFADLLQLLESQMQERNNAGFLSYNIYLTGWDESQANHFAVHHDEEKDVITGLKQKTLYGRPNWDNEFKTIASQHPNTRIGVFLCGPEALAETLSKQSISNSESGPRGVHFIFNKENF
Regarding `Cc1ccccc1C(O)C1C=CC2C(=O)N(c3ccccc3)C(=O)C2N1Nc1ccccc1F` (stereo not given), the z-score is -2.02 (inactive).

For the compound `COC(=O)[C@@]1(CCS(=O)(=O)c2ccccc2)N=C(c2ccc(OCCCO)cc2)O[C@H]1c1ccccc1N=[N+]=[N-]`, the z-score is -1.31 (inactive).

For the compound `C=C(CCCC)C(=O)CC[C@H](OC(=O)c1cccnc1)c1ccc(CO)o1`, the z-score was 1.25 (inactive).

With `COCCOC(=O)N1C(=O)[C@@]2(c3cc(C#CC4(O)CCCCCC4)ccc31)[C@H](c1ccc(OCCO)cc1)N1[C@H](c3ccccc3)[C@H](c3ccccc3)OC(=O)[C@H]1[C@@H]2C(N)=O`, the z-score is 1.82 (inactive).

`CN(C)C(=O)[C@]1(Cc2ccccc2)N=C(c2ccc(OCCCO)cc2)O[C@@H]1c1ccccc1`: the z-score was 0.945 (inactive).

With `COc1ccc(C#Cc2ccc3c(c2)[C@]2(C(=O)N3)[C@H](C(=O)Nc3nc4ccccc4s3)[C@H]3C(=O)O[C@H](c4ccccc4)[C@H](c4ccccc4)N3[C@@H]2c2ccc(OCCO)cc2)cc1`, the z-score is 0.578 (inactive).

In the case of `CCOC(=O)C[C@H]1[C@H](OC(=O)c2ccc(C(=O)c3ccccc3)cc2)[C@@H](NC(=O)c2ccc3ccccc3c2)c2cc(OCCCO)ccc2N1C(=O)c1ccc2ccccc2n1`, the z-score is 0.412 (inactive).

On to `CN(C)CCCCNC(=O)[C@H]1C[C@H]2C(=O)N[C@@H](Cc3ccccc3)C(=O)N2[C@H]1c1cccc(OCCO)c1`, for which the z-score was 0.693 (inactive).

`C=C(CC1([C@@H](NP(=O)(c2ccccc2)c2ccccc2)[C@H]2C[C@@H]2CCN(C(=O)OCC)S(=O)(=O)c2ccc(C)cc2)CC1)c1ccccc1`: the z-score was 0.464 (inactive).

With `C=C(CCCC)/C(=C/C[C@H](OC(C)=O)c1cccc(OCCO)c1)c1cc(C(=O)OC)ccc1OC`, the z-score was 1.39 (inactive).

On to `C=CCNC(=O)[C@H]1[C@@H]2C(=O)O[C@@H](c3ccccc3)[C@@H](c3ccccc3)N2[C@@H](c2ccccc2OCCO)[C@]12C(=O)N(C(=O)OCCOC)c1ccccc12`, for which the z-score is 1.14 (inactive).

In the case of `O=C1OCCC/C=C\[C@H]2OC34C=CCN(Cc5ccccc5)C(=O)[C@H]3N(CCCCCO)C(=O)[C@@H]4C12` (stereo not given in full), the z-score was 1.17 (inactive).

As to `CC(C)(C)OC(=O)CC[C@]1(C(=O)N2CCOCC2)N=C(c2ccc(OCCCO)cc2)O[C@H]1c1ccccc1CN=[N+]=[N-]`, the z-score is -1.34 (inactive).

For `CCCC=C(CCC)[C@@H](NC(=O)c1ccco1)c1ccc(C(=O)OC)cc1`, the z-score is -0.0272 (inactive).

`COC(=O)c1c(CC[C@@H](CO)NC(=O)N[C@@H](Cc2ccccc2)Cn2cc(-c3cncn3C)nn2)oc(C(C)=O)c1C(=O)OC`: the z-score was -5.64 (inactive).

For `COC(=O)[C@@]1(Cc2ccc(OC)cc2)[C@H]2c3cc(C(=O)N(C)C)n(Cc4ccsc4Br)c3C[C@H]2CN1C(=O)c1ccccc1`, the z-score is 0.555 (inactive).

Regarding `C=CCC(OC(C)=O)[C@@H]1[C@@H](N(Cc2ccc(-c3ccccc3)cc2)C(=O)c2ccc(-c3ccccc3)cc2)c2cc(OCCCO)ccc2N1C(=O)c1ccc2ccccc2n1` (stereo not given in full), the z-score was 1.18 (inactive).

As for `O=C1c2ccccc2[C@](Cc2ccccc2I)(C(=O)O)[C@H](c2ccc(CO)cc2)N1Cc1ccccc1`, the z-score is 0.516 (inactive).

Regarding `COCC(=C=CC[C@@H](O)c1cccc(OCCO)c1)C[C@@H](O)COCc1ccccc1`, the z-score is -0.0404 (inactive).

With `C[N+](C)(C)CCCCCCNC(=O)[C@@H]1C[C@@H]2C(=O)N[C@@H](Cc3ccccc3)C(=O)N2[C@@H]1c1ccc(O)cc1`, the z-score was 0.627 (inactive).

Turning to `COCCOC(=O)N1C(=O)[C@@]2(c3ccccc31)[C@H](c1ccc(OCCO)cc1)N1[C@H](c3ccccc3)[C@H](c3ccccc3)OC(=O)[C@H]1[C@@H]2C(=O)N1CCN(c2ncccn2)CC1`, the z-score is 1.19 (inactive).

As for `COCCOC(=O)N1C(=O)[C@@]2(c3cc(C#CCCO)ccc31)[C@H](c1ccccc1OCCO)N1[C@H](c3ccccc3)[C@H](c3ccccc3)OC(=O)[C@H]1[C@@H]2C(=O)N1CCc2cc(OC)c(OC)cc2C1`, the z-score was 1.15 (inactive).

As for `C=CCC(OC(C)=O)[C@@H]1[C@@H](N(Cc2cc3ccccc3o2)C(=O)Cc2ccc(OC)cc2)c2cc(OCCCO)ccc2N1C(=O)Cc1ccc(OC)cc1` (stereo not given in full), the z-score was -0.685 (inactive).

As to `CC(C)C[C@H]1NC(=O)[C@@]23C(=O)N[C@@H](Cc4ccccc4)C2[C@H](C)[C@@]2(C)O[C@H]2C3/C=C/C/C=C\CNC(=O)[C@@H]2CCCN2C1=O` (stereo not given in full), the z-score is 0.708 (inactive).

Take `COCCOC(=O)N1C(=O)[C@@]2(c3cc(C#CCC(C(=O)OC)C(=O)OC)ccc31)[C@H](c1ccc(OCCO)cc1)N1[C@H](c3ccccc3)[C@H](c3ccccc3)OC(=O)[C@H]1[C@@H]2C(=O)N1CCCCCCC1`: the z-score was 2.05 (inactive).

Take `COCC(=C=CC[C@@H](O)c1ccc(OCCO)cc1)C[C@@H](O)COCc1ccccc1`: the z-score was -1.16 (inactive).

With `COC(=O)[C@@H]1N=C(c2ccc(OCCCO)cc2)O[C@@H]1c1ccccc1CN=[N+]=[N-]`, the z-score is -0.817 (inactive).

On to `C=C(COC)C(=O)CC[C@@H](OC(C)=O)c1ccc(OCCO)cc1`, for which the z-score is -0.352 (inactive).

For `O=C(NCCO)C1=C[C@H](Oc2ccccc2I)[C@@H](O)[C@H](NCc2ccc(F)cc2)C1`, the z-score was 0.71 (inactive).

Regarding `O=C1O[C@@H](c2ccccc2)[C@@H](c2ccccc2)N2[C@@H](c3ccc(OCCO)cc3)[C@]3(C(=O)Nc4ccc(C#CCCO)cc43)[C@@H](C(=O)Nc3nc4ccccc4s3)[C@H]12`, the z-score was 0.762 (inactive).

Regarding `NCCCC[C@@H]1NC(=O)[C@H]2C[C@@H](C(=O)O)[C@@H](c3cccc(OCCO)c3)N2C1=O`, the z-score is 2.14 (inactive).

As for `COCCOC(=O)N1C(=O)[C@@]2(c3cc(C#CCCO)ccc31)[C@H](C(=O)N1CCc3cc(OC)c(OC)cc3C1)[C@H]1C(=O)O[C@H](c3ccccc3)[C@H](c3ccccc3)N1[C@@H]2c1ccccc1OCCO`, the z-score was 1.72 (inactive).

`COC(=O)[C@@]1(Cc2ccccc2)[C@@H]2[C@@H](CC(=O)[C@H]2CC(=O)C(=O)N(C)C)CN1C(=O)c1ccccc1`: the z-score was 0.984 (inactive).

Consider `O=C1O[C@H](c2ccccc2)[C@H](c2ccccc2)N2[C@H]1[C@@H](C(=O)N1CCN(c3ncccn3)CC1)[C@]1(C(=O)Nc3ccccc31)[C@H]2c1ccc(O)cc1`, for which the z-score was 0.898 (inactive).

Turning to `CCOC(=O)C1=CC[C@@H](c2ccccc2Cl)N(S(=O)(=O)c2ccc(C)cc2)[C@H]1c1cccc(OC)c1`, the z-score is 0.78 (inactive).
